Compound activity: PubChem, National Center for Advancing Translational Sciences (NCATS)
Rows were chosen to be rich in hits. Some 19% of all compounds tested hit in one or more screens of this group.
DT40 TDP1 no CPT: qHTS for Inhibitors of human tyrosyl-DNA phosphodiesterase 1 (TDP1): qHTS in cells in absence of CPT. DT40 Tdp1-/- hTDP1 cells, no CPT, ATP luminescence, 48 h. Potency, µM (highest dose often 46.2 µM), without a hit: at the top dose activity change, negative = growth inhibition, hits mostly inhibitors. AID 686978, 2013. hit rate 15% among 420,000; note: potency is the fitted concentration of half-maximal effect; nearly all actives have a fitted effect of over 55% in size
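Luminescent ATP content (CellTiter-Glo) served as the growth readout. Knockout chicken DT40 cells expressing human TDP1 were exposed to compounds without camptothecin for a minimum 48 hr at 37 °C.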
IL1B secr inh: inhibitors of inflammasome signaling (IL-1 beta secretion). hit rate 4.7% among 360,000. THP-1 LPS/ATP IL-1B secretion, AlphaLISA, 16 h; stronger effect = lower value. AID 743279. activity change, % at 57.5 µM; in the data active = activity change below about -50%; inconclusive = mostly about -30% to -49%
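Secreted IL-1B measured by AlphaLISA bead assay after 16 h compound exposure of THP-1 cells; compounds (final up to 57.5 uM) added 1 h before LPS (250 ng/mL) and ATP (1.25 mM) stimulation; lower signal means less secretion.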
TDP1 cell CPT: DT40-hTDP1 cell growth loss with CPT; hit rate 12% among 420,000; Potency, µM (series often up to 46.2 µM), for the others: at the top dose activity change, negative = growth inhibition, usual class: inhibitors; AID 686979; chicken DT40 Tdp1-/-;hTDP1 cells + 20 nM CPT, ATP luminescence, 48 h; note: potency is the fitted concentration of half-maximal effect; nearly all actives have a fitted effect of over 55% in size
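Cell growth measured by CellTiter-Glo luminescence after a minimum 48 h, 37 C compound exposure with 20 nM CPT in Tdp1-knockout DT40 cells stably expressing hTDP1, seeded 400/well; qHTS titration format.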
HT1080NT lethal: kills 2HG-producing HT-1080-NT fibrosarcoma cells | HT-1080-NT fibrosarcoma viability, CellTiter-Glo ATP luminescence, 48 h | Potency, µM (titrated, usually from 46.1 µM), without a hit: top-dose activity, negative = less viability, most hits filed as cytotoxic | hit rate 1.6% among 360,000 | AID 686970;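 note: NT is the 2HG producing partner of a matched IDH1 knockdown line; potency is the fitted concentration of half-maximal effect; 0% = DMSO-treated cells and -100% = media-only wells without cells; nearly all actives have a fitted effect of over 55% in size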
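Read-out is CellTiter-Glo luminescence after 10 minutes at room temperature, following 48 hours' compound treatment of HT-1080-NT cells (750 cells/well, RPMI, 5% FBS, 37 degrees C).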
HT1080 IDH1KD tx: toxicity to HT-1080 IDH1 knockdown cells (counter line) | Potency, µM (titrated, usually from 46.1 µM), for inactives: at the highest dose activity, negative = toxicity, usual class: cytotoxic | hit rate 2% among 360,000 | AID 686971 | HT-1080 IDH1 knockdown viability, ATP luminescence, 48 h;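 note: potency is the fitted concentration of half-maximal effect; 0% = DMSO wells and -100% = cell-free medium wells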
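Using the IDH1-knockdown HT-1080 line run in the same batch and compound series as the NT line, viability after 48 h at 37 °C was determined by CellTiter-Glo luminescence and expressed as % activity.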
Starred values were filed as active, the others as inactive; ? = inconclusive; / = not tested or not shown. Unless noted, calls come from the whole dose curve; as a rule, active = well fitted curve in the direction sought with a large enough effect; inconclusive = small, poorly fitted or top-dose-only effect, or another doubt; inactive = no such curve, though single readings can be large; an effect the other way counts as inactive or inconclusive. Unless noted, % is set by controls: 0 for no effect and ±100 for the full control effect.

SMILES	DT40 TDP1 no CPT	IL1B secr inh	TDP1 cell CPT	HT1080NT lethal	HT1080 IDH1KD tx
CNc1c(NC(=O)c2ccc3c(c2)OCO3)c(=O)oc2ccccc12	6.7%	-13.3	-17.6%	-6.1%	2.6%
CC(C)c1ccc(NC(=O)c2ccc(F)c(S(=O)(=O)N3CCc4ccccc43)c2)cc1	7.31µM*	/	5.17µM*	/	/
C(=C\c1ccccc1)/C=N/Nc1nc(N2CCCCC2)nc(N2CCCCC2)n1	11.6µM*	6.8	11.6µM*	10.7%	14.1%
COc1ccc(/C=N/NC(=O)C2COc3ccccc3O2)cc1OC (stereo not given)	9.8%	13.4	11.6%	-0.4%	1.9%
COc1ccc(C(=O)N/N=C\c2ccc(OC)c(COc3ccccc3Br)c2)c(OC)c1	?	-14.1	23.1µM*	1.3%	?
CCCCCCCCN1C(=O)[C@H](CC(=O)N2CCN(C(=O)c3ccco3)CC2)C[C@@]2(C(=O)OC)CC(C)(C)CC=C12	14.6µM*	-50.9*	11.6µM*	?	?
CC(C(=O)NCc1ccco1)n1nc(-c2ccccc2)c2cc(Cl)ccc21 (stereo not given)	-26.0%	-6.2	?	-1.3%	1.7%
O=C(Nc1ccc(O)c2c(=O)cc(-c3cccc(Cl)c3)oc12)c1cccc(Cl)c1	8.2µM*	5.2	7.31µM*	10.1%	1.8%
Cc1ccccc1NC(=O)N(O)C1(C#N)CCCCC1	4.9%	6.4	0.3%	13.1%	16.2%
O=C1/C(=C\c2ccc3ccccc3c2)CCCc2ccccc21	?	5.6	?	?	13µM*
COc1cc2[nH]c(=S)nc(NCc3cccs3)c2cc1OC	23.1µM*	-5.8	-29.0%	-19.0%	0.3%
CNC(C)C#Cc1ccc2sc3cccc(OC)c3c(=O)c2c1 (stereo not given)	14.6µM*	-80.5*	?	-2.1%	4.8%
CCOC(=O)c1cc(NC(=O)c2ccccc2)c(=O)n2c1oc1ccccc12	?	4.1	-12.8%	22.6%	0.3%
Cc1ccc(CNS(=O)(=O)c2ccc3[nH]c4c(c3c2)CCCCC4)cc1	14.6µM*	/	?	/	/
COc1cccc(CCN2CCC(CNS(=O)(=O)c3cc(-c4cc(C)no4)ccc3C)CC2)c1	?	-61.8*	?	?	?
COCc1[nH][nH]c(=O)c1/C=N/N1CCOCC1	14.3%	3.7	3.6%	9.9%	6.4%
Cc1cc(C)n2nc(C(=O)OCCOc3cccc(Br)c3)nc2n1	-19.3%	-5.9	?	-8.7%	-4.2%
O=[N+]([O-])c1cccc(S(=O)(=O)Nc2ccccn2)c1	1.9%	-13.1	-3.7%	5.2%	3.7%
OC(c1ccc(F)cc1)c1nc(-c2cccc(C(F)(F)F)c2)cs1 (stereo not given)	?	-14.1	?	?	?
Cc1ccc(SC[C@H](C)CN2CC[C@H](C(C)(C)C)CCC2=O)cc1	16.4µM*	20.6	?	-2.0%	-14.3%
COc1cc(/C=C2/NC(=O)N(Cc3ccccc3F)C2=O)cc(OC)c1OC	16.4µM*	?	?	-5.5%	-22.8%
CCOc1ccc(OCc2ccc(C(=O)N/N=C(\C)c3ccccn3)cc2)cc1	0.651µM*	113.3	0.92µM*	?	?
CC(Nc1ncnc2ccccc12)c1ccccc1 (stereo not given)	0.731µM*	-13.6	1.16µM*	?	-4.6%
COc1cc(/C=C2\SC(=Nc3ccccc3OC)NC2=O)ccc1O	?	-60.1*	?	4.11µM*	7.31µM*
COc1ccccc1NC(=O)CCNS(=O)(=O)c1ccc2[nH]c(=O)oc2c1	?	11.9	23.1µM*	-1.0%	6.8%
Cc1cccc(N(CC(=O)NC2CCCC2)C(=O)c2nsc(Cl)c2Cl)c1C	?	-5.3	?	-1.6%	-9.9%
CS(=O)(=O)N1CCN(C(=O)c2ccc(Cl)s2)CC1	-0.7%	11.6	3.9%	13.8%	10.1%
O=C(N/N=C/c1ccccc1Cl)c1ccncc1	-13.2%	-9.8	0.2%	-3.7%	-4.6%
Cc1ccc(S(=O)(=O)CCSc2n[nH]c(=O)n2-c2ccccc2)cc1	?	?	0.6%	?	-15.9%
